Compound activity from PubChem.
Sampled rows, rich in hits. Any-hit rate of the full collection: about 3.3%.
Vaccinia Venus: inhibitors of vaccinia virus (Venus reporter). hit rate 0.46% among 330,000. Potency, µM (highest dose often 36.5 µM), most hits filed as inhibitors. Vaccinia virus Venus reporter expression, fluorescence. AID 720580; calls by dose curve; tested in A549 cells; also: nearly all actives have a fitted effect of over 30% in size
Vaccinia mCherry: vaccinia inhibition (mCherry reporter) | Vaccinia virus mCherry reporter infection, fluorescence | hit rate 0.63% among 310,000 | Potency, µM (doses to about 36.5 µM), actives largely listed as inhibitors | AID 720579; calls by dose curve; tested in A549 cells; also: nearly all actives have a fitted effect of over 35% in size
HCV inhibitor: blocks hepatitis C virus; hit rate 3.4% among 340,000; AID 651820; Potency, µM (doses to about 41.8 µM), usual class: inhibitors; Huh7.5.1 HCVcc-Cre infection, luciferase reporter, 44 h; active = well fitted inhibition curve with a large enough effect; inconclusive = small, poorly fitted or top-dose-only effect, or another doubt; inactive = no such curve, though single readings can be large or run the other way
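Compounds are dispensed onto cells plated 4 h earlier at 1,000 per well, with HCVcc-Cre virus (about 0.5 moi) added next. Following 44 h of culture, luminescent signal is measured for 15 sec after 15 min with substrate at room temperature.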
A number is an active result; 0 = inactive; ? = inconclusive; - = no result given; [ ] = another dose, or the depositor's remark.

SMILES	Vaccinia Venus	Vaccinia mCherry	HCV inhibitor
CCC(=O)N1CCc2cc(S(=O)(=O)CCC(=O)Nc3ccc(Cl)c(C(F)(F)F)c3)ccc21	7.94µM	5.01µM	-
O=C(CSc1nc2c([nH]c3ccccc32)c(=O)n1-c1ccc(F)cc1)NCc1ccccc1	?	0	-
c1ccc(Nc2cccc(Nc3ccccc3)n2)cc1	0	?	7.1µM
CC(=O)CSc1nc2c(c(=O)[nH]c(=O)n2C)n1Cc1cccc(Br)c1	?	0	12.6µM
O=C(C[n+]1ccc2ccccc2c1)c1ccc(O)c(O)c1	0	0	-
O=C(Cc1cccs1)N[C@@H]1c2ccccc2CC[C@@H]1OCc1ccccc1	0	0	0
CCn1c(/C=C/N(C)c2ccccc2)[n+](CC)c2ccc(Cl)cc21	0	0	32µM
C=CCSc1nc2ccccc2n1C(=O)/C=C/c1cc(OC)c(OC)c(OC)c1	-	-	6.3µM
O=C(Nc1ccncc1)c1c(F)c(F)c(F)c(F)c1F	?	6.31µM	0
CC(C)(C)c1ccc(OCc2ccc(C(=O)N/N=C/c3ccc(O)c(O)c3)cc2)cc1	0	0	5.6µM
Cc1ccc(S(=O)(=O)c2cc3c(=O)n4cccc(C)c4nc3n(C3CCCCC3)c2=N)cc1	0	0	0
COC(=O)c1cc(NC(=O)c2ccoc2C)cc(C(=O)OC)c1	-	-	0
CC1=Nc2cccc([N+](=O)[O-])c2NC(=O)C1	-	-	0
Cc1ccc(C(=O)CCC(=O)OCC(=O)N(C)c2c(N)n(Cc3ccccc3)c(=O)[nH]c2=O)cc1	0	0	0
CC(Oc1ccc(F)cc1)C(=O)Nc1nc(-c2ccccn2)cs1 (stereo not drawn)	?	?	8.91µM
O=C(Cn1nnc2ccccc2c1=O)N[C@@H](Cc1ccccc1)C(=O)O	0	0	0
Cc1cc(C)cc(N=Cc2ccc([N+](=O)[O-])s2)c1	0	0	?
COc1ccccc1OCCn1cc(C(=O)O)c2ccccc21	0	0	0
O=C(c1ccccn1)N(Cc1cccs1)C1(C(=O)NC2CCCCC2)CCCCC1	0	0	11µM
CC[C@@]1(O)C(=O)OCc2c1cc1n(c2=O)Cc2cc3cc(O)ccc3nc2-1	?	0	-
Cc1nn(Cc2ccc(Cl)cc2Cl)c(C)c1NC(=O)C1C2CCC(O2)C1C(=O)O (stereo not drawn)	0	?	?
CCCC(=O)N1CCN(c2nc3ccc(Br)cc3s2)CC1	-	-	10µM
CC12CC(NC(=O)N1c1cccc(C(=O)N3CCCCC3)c1)c1ccccc1O2 (stereo not drawn)	0	0	0
CCOC(=O)CC[C@H](NC(=O)Cn1cnc2c(SC)nc(N)nc21)C(=O)OCC	0	0	0
CCOc1ccc(NC(=O)CSC2=NN3CCCC(=O)N=C3S2)cc1	-	-	0
SMILES	Vaccinia Venus	Vaccinia mCherry	HCV inhibitor
NC(=S)N/N=C1\CCOc2ccc(F)cc21	0.89µM	1.8µM	0
O=C(Nc1cnn(Cc2ccc(Cl)cc2Cl)c1)c1noc2c1CCc1ccccc1-2	0	0	-
COc1cc(=O)n2c(c1C(=O)NC(C)c1ccco1)CCN(C(=O)c1ccccc1SC)CC2 (stereo not drawn)	0	0	-
CN=c1scc(C)n1/N=C/c1ccc(O)cc1	0	-	?
COc1ccc(Nc2nc(-c3ccc(OC)cc3)cs2)cc1	-	-	0
O=C(c1cccs1)c1no[n+]([O-])c1C(=O)c1cccs1	?	0	10µM
CC(C)(C)c1csc(NC(=O)CSc2nc3ccccc3c(=O)[nH]2)n1	-	-	0
COc1ccc(NC(=S)N(CCc2c(C)[nH]c3ccc(C)cc23)Cc2ccco2)cc1	?	0	?
O=C(CCS(=O)(=O)c1ccccc1)Nc1nc(-c2ccccn2)cs1	?	10µM	?
O=C(/C=C/c1ccc([N+](=O)[O-])cc1)c1ccccc(=O)c1O	0	?	7.9µM
Cc1nn(Cc2ccc(Cl)cc2)c(C)c1NC(=O)c1cc(-c2ccc3c(c2)OCO3)on1	-	-	32µM
Cc1ccccc1Cn1cc(/C=N/n2cnnc2)c2ccccc21	?	?	0
Cc1cc(C(=O)CSc2n[nH]c(N)n2)c(C)n1-c1ccc(F)cc1	-	-	0
O=C(Nc1cccc2cccnc12)c1cccc2ccccc12	0	0	?
COC(=O)c1ccc(NC(=O)Cc2ccc(F)cc2)cc1	0	0	0
O=C(NCc1ccco1)c1cc(-c2ccccn2)nc2ccccc12	0	0	?
CCOc1ccc(C(C(=O)NCC2CCCO2)N(Cc2cccnc2)C(=O)c2snc(C(N)=O)c2N)cc1 (stereo not drawn)	0	0	0
Cc1[nH]n(C(N)=S)c(=O)c1N=Nc1cccc([N+](=O)[O-])c1C	-	-	0
CCOc1ccc(-c2cnc(NCc3cccc(Cl)c3)n2C)cc1	0	0	-
CCC[N+](C)(C)c1ccc(/C=C/c2ccncc2)cc1	0	0	-
CC(C)Nc1nc2c(S(=O)(=O)c3cccc(Cl)c3)nnn2c2ccsc12	0	0	-
CCc1ccc2[nH]c(=O)c(CN(Cc3cccs3)Cc3nnnn3Cc3ccccc3)cc2c1	0	0	-
Cc1ccc(CN(c2ccc(C(=O)N3CCc4ccccc4C3)cc2)S(C)(=O)=O)cc1	-	-	10µM
O=C(Nc1ccccc1)Nc1ncc([N+](=O)[O-])s1	?	10µM	?
Cc1cccn2c(=O)nc(SCC(=O)Nc3ccc4c(c3)OCCO4)nc12	0	0	0
SMILES	Vaccinia Venus	Vaccinia mCherry	HCV inhibitor
CC(=O)OC1CC2C(C)(C)C(O)CC[C@@]2(C)C2CC[C@@]3(C)C(c4ccoc4)OC(=O)C4O[C@@]43[C@]12C (stereo partly drawn)	0	0	-
CCCNC(=O)c1ccc(COc2ccc(C(C)(C)C)cc2)o1	0	0	12.6µM
Cc1ccccc1OCc1ccc(-c2nc(C#N)c(N3CCN(c4ccccc4)CC3)o2)o1	0[7.34 µM]	0[7.34 µM]	-
CS(=O)(=O)N(Cc1ccc(Cl)cc1)c1ccc(C(=O)N2CCN(c3ccccc3)CC2)cc1	-	-	0
COC(=O)c1ccccc1C(=O)N1CCc2c(cnc(C)c2CNC(=O)c2ccccc2F)C1	0	0	-
Brc1ccc(C[n+]2ccccc2)cc1	0	0	7.94µM
CC1(C)C(=O)Nc2ccccc2N1C(=O)COc1cccnc1[N+](=O)[O-]	0	0	0
CCc1ccc(NC(=O)CSC2=C(C#N)C(c3ccc4c(c3)OCO4)CC(=O)N2)cc1 (stereo not drawn)	0	0	11.2µM
CCN(C(=O)c1cnc(NC(C)C)cc1C(F)(F)F)c1ccc(Cl)cc1Cl	0[7.34 µM]	0[7.34 µM]	10µM
Cc1ccc(NC(=O)c2cc(S(=O)(=O)N3CCOCC3)ccc2Cl)cc1S(=O)(=O)N1CCOCC1	-	-	0
O=C(O)c1ccc(S(=O)(=O)N2CCCc3ccccc32)cc1	-	-	0
COc1ccc(S(=O)(=O)Nc2ccc3c(c2)OCO3)cc1OC	-	-	0
c1ccc2c(c1)[nH]c1c(N3CCSCC3)ncnc12	-	-	12.6µM
CCCCS(=O)(=O)/C=C\C=C/S(=O)(=O)CCCC	11.2µM	-	2.51µM
O=C(C[C@H]1C[C@H](C(=O)N2CCOCC2)[C@@]2(CCC3CCCC3)c3[nH]c4cc(-c5ccco5)ccc4c3CCN2C1=O)NCc1ccco1	0	?	0
COC(=O)c1cc(CSc2nnc(-c3ccccc3)c(-c3ccccc3)n2)oc1C	0	-	25.1µM
CCc1cccc2c(C(=O)COC(=O)c3ccc([N+](=O)[O-])s3)c[nH]c12	-	-	28µM
Cc1ccc(-n2ncc3c(Nc4ccc(Oc5ccccc5)cc4)ncnc32)c(C)c1	0	0	-
